Test results from PubChem BioAssay AID1159580 (chemical genetic matrix, 2015).
Where “and” joins values, the source holds several entries; their conditions need not be identical. Identical values can stand only once. Hit rate of the full screen: of about 5,500 compounds, about 2,000 (36%) were called active. Another 18% or so got no clear call; they are omitted. Cut-off read from the data, not from the text of the source: active = normalized growth mostly below about 0.91 (no sharp cut-off); inconclusive = no clear call, values can overlap the other calls; inactive = mostly above about 0.92. This is one part of the list.

Test: chemical genetic growth profiling, strain panel (AID 1159580);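 note: tested at 20 µM; growth read once vehicle control cultures reached saturation at 30 °C; 1 = growth at the plate median or of vehicle wells; lower values mean less growth of the strain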
Conditions: growth OD

Measured: normalized growth

O=C(O)c1cccnc1C(=O)O
inactive: S. cerevisiae deletion strains, locus YJR066W, strain TOR1, hits give low values 0.979 | S. cerevisiae deletion strains, locus YJR075W, strain HOC1, hits give low values 1.08 | S. cerevisiae deletion strains, locus YKL009W, strain mrt4, hits give low values 1.03 | S. cerevisiae deletion strains, locus YKL068W, hits give low values 0.982 | S. cerevisiae deletion strains, locus YKL085W, strain MDH1 (second series), hits give low values 0.982 | S. cerevisiae deletion strains, locus YKL085W, strain MDH1, hits give low values 0.982 | S. cerevisiae deletion strains, locus YKL160W, strain elf1, hits give low values 0.999 | S. cerevisiae deletion strains, locus YKL190W, strain CNB1, hits give low values 1.01 | S. cerevisiae deletion strains, locus YKR001C, strain vps1, hits give low values 0.986 | S. cerevisiae deletion strains, locus YKR026C, strain gcn3, hits give low values 0.981 | S. cerevisiae deletion strains, locus YKR091W, strain srl3, hits give low values 0.999 | S. cerevisiae deletion strains, locus YLL001W, strain dnm1, hits give low values 1.04 | S. cerevisiae deletion strains, locus YLL026W, hits give low values 1.01 | S. cerevisiae deletion strains, locus YLL041C, strain sdh2, hits give low values 1 | S. cerevisiae deletion strains, locus YLR027C, strain aat2, hits give low values 1.01 | S. cerevisiae deletion strains, locus YLR039C, strain RIC1, hits give low values 1.08 | S. cerevisiae deletion strains, locus YLR058C, strain SHM2, hits give low values 1.02 | S. cerevisiae deletion strains, locus YLR102C, strain apc9, hits give low values 0.985 | S. cerevisiae deletion strains, locus YLR113W, strain HOG1, hits give low values 0.996 | S. cerevisiae deletion strains, locus YLR221C, strain rsa3, hits give low values 1.04 | S. cerevisiae deletion strains, locus YLR258W, strain gsy2, hits give low values 1.01 | S. cerevisiae deletion strains, locus YLR262C, strain YPT6 (second series), hits give low values 1.01 | S. cerevisiae deletion strains, locus YLR262C, strain YPT6, hits give low values 1.09 | S. cerevisiae deletion strains, locus YLR268W, strain sec22, hits give low values 1.01 | S. cerevisiae deletion strains, locus YLR320W, strain mms22, hits give low values 1.04 | S. cerevisiae deletion strains, locus YLR330W, strain CHS5, hits give low values 1.01 | S. cerevisiae deletion strains, locus YLR342W, strain FKS1 (second series), hits give low values 1.01 | S. cerevisiae deletion strains, locus YLR342W, strain FKS1, hits give low values 1.01 | S. cerevisiae deletion strains, locus YLR357W, strain rsc2, hits give low values 0.987 | S. cerevisiae deletion strains, locus YLR370C, strain arc18, hits give low values 0.984 | S. cerevisiae deletion strains, locus YLR371W, strain rom2, hits give low values 0.986 | S. cerevisiae deletion strains, locus YLR384C, strain iki3, hits give low values 1.01 | S. cerevisiae deletion strains, locus YLR418C, strain cdc73, hits give low values 1.04 | S. cerevisiae deletion strains, locus YML016C, strain PPZ1, hits give low values 1.01 | S. cerevisiae deletion strains, locus YML032C, strain rad52, hits give low values 1.01 | S. cerevisiae deletion strains, locus YML120C, strain ndi1, hits give low values 1 | S. cerevisiae deletion strains, locus YML124C, strain tub3, hits give low values 0.989 | S. cerevisiae deletion strains, locus YMR058W, strain fet3, hits give low values 1 | S. cerevisiae deletion strains, locus YMR078C, strain ctf18, hits give low values 0.99 | S. cerevisiae deletion strains, locus YMR125W, strain sto1, hits give low values 1 | S. cerevisiae deletion strains, locus YMR129W, hits give low values 0.987 | S. cerevisiae deletion strains, locus YMR205C, strain PFK2, hits give low values 0.988 | S. cerevisiae deletion strains, locus YMR223W, strain ubp8, hits give low values 1.01 | S. cerevisiae deletion strains, locus YMR231W, strain pep5, hits give low values 0.996 | S. cerevisiae deletion strains, locus YMR307W, strain GAS1, hits give low values 1.02 and 0.993 | S. cerevisiae deletion strains, locus YNL067W, strain RPL9B, hits give low values 1.06 | S. cerevisiae deletion strains, locus YNL071W, strain lat1, hits give low values 0.998 | S. cerevisiae deletion strains, locus YNL128W, strain TEP1, hits give low values 1.03 and 1.01 | S. cerevisiae deletion strains, locus YNL175C, strain NOP13, hits give low values 1.02 | S. cerevisiae deletion strains, locus YNL183C, strain NPR1, hits give low values 0.934 | S. cerevisiae deletion strains, locus YNL197C, strain WHI3, hits give low values 1.01 | S. cerevisiae deletion strains, locus YNL209W, strain ssb2, hits give low values 0.994 | S. cerevisiae deletion strains, locus YNL224C, strain SQS1, hits give low values 0.998 | S. cerevisiae deletion strains, locus YNL233W, strain BNI4, hits give low values 1.06 | S. cerevisiae deletion strains, locus YNL248C, strain rpa49, hits give low values 0.997 | S. cerevisiae deletion strains, locus YNL250W, strain rad50, hits give low values 0.984 | S. cerevisiae deletion strains, locus YNL271C, strain bni1, hits give low values 0.962 | S. cerevisiae deletion strains, locus YNL298W, strain CLA4, hits give low values 0.977 | S. cerevisiae deletion strains, locus YNL307C, strain MCK1, hits give low values 1.01 | S. cerevisiae deletion strains, locus YNL322C, strain KRE1 (second series), hits give low values 0.985 | S. cerevisiae deletion strains, locus YNL322C, strain KRE1, hits give low values 1.01 | S. cerevisiae deletion strains, locus YNR049C, strain mso1, hits give low values 0.989 | S. cerevisiae deletion strains, locus YNR052C, strain pop2, hits give low values 0.996 | S. cerevisiae deletion strains, locus YOL006C, strain TOP1, hits give low values 1.11 | S. cerevisiae deletion strains, locus YOL012C, strain htz1 1.66 | S. cerevisiae deletion strains, locus YOL147C, strain pex11, hits give low values 0.99 | S. cerevisiae deletion strains, locus YOR001W, strain rrp6, hits give low values 1.04 | S. cerevisiae deletion strains, locus YOR061W, strain CKA2, hits give low values 1.02 | S. cerevisiae deletion strains, locus YOR069W, strain VPS5, hits give low values 1.02 | S. cerevisiae deletion strains, locus YOR070C, strain gyp1, hits give low values 0.998 | S. cerevisiae deletion strains, locus YOR080W, strain dia2, hits give low values 0.974 | S. cerevisiae deletion strains, locus YOR083W, strain WHI5 (second series), hits give low values 1.03 | S. cerevisiae deletion strains, locus YOR083W, strain WHI5, hits give low values 0.945 | S. cerevisiae deletion strains, locus YOR106W, strain vam3, hits give low values 0.991 | S. cerevisiae deletion strains, locus YOR136W, strain idh2, hits give low values 1.02 | S. cerevisiae deletion strains, locus YOR144C, strain elg1, hits give low values 0.979 | S. cerevisiae deletion strains, locus YOR184W, strain ser1, hits give low values 0.998 | S. cerevisiae deletion strains, locus YOR231W, strain MKK1, hits give low values 1.03 | S. cerevisiae deletion strains, locus YOR265W, strain rbl2, hits give low values 0.989 | S. cerevisiae deletion strains, locus YOR270C, strain vph1, hits give low values 0.984 | S. cerevisiae deletion strains, locus YOR290C, strain snf2, hits give low values 0.987 | S. cerevisiae deletion strains, locus YOR316C, strain cot1, hits give low values 0.993 | S. cerevisiae deletion strains, locus YPL051W, strain arl3, hits give low values 1.02 | S. cerevisiae deletion strains, locus YPL055C, strain LGE1, hits give low values 1.11 | S. cerevisiae deletion strains, locus YPL078C, strain atp4, hits give low values 1.05 | S. cerevisiae deletion strains, locus YPL106C, strain sse1, hits give low values 1.06 | S. cerevisiae deletion strains, locus YPL240C, strain hsp82, hits give low values 0.994 | S. cerevisiae deletion strains, locus YPL256C, strain CLN2, hits give low values 1 | S. cerevisiae deletion strains, locus YPR119W, strain clb2, hits give low values 0.988 | S. cerevisiae deletion strains, locus YPR141C, strain kar3, hits give low values 0.978 | S. cerevisiae deletion strains, locus YPR163C, strain tif3, hits give low values 0.996 | S. cerevisiae deletion strains, locus YPR167C, strain met16, hits give low values 0.983 | S. cerevisiae deletion strains, strain wtn01, hits give low values 0.997 | S. cerevisiae strains, strain wild type, hits give low values 1.02
